# The source made the active and inactive calls. The rule behind the calls is not given here. Square brackets hold non-standard residues; d marks the D form. Peptide text beside a SMILES is read from it. * marks the point of attachment. Dolaproine = CO[C@@H]([C@@H]1CCCN1)[C@@H](C)C(=O)O; Dil = CC[C@H](C)[C@H](NC)[C@@H](CC(=O)O)OC; NMe2Val = CC(C)[C@@H](C(=O)*)N(C)C; X1 = C[C@@H](N*)[C@@H](O)c1ccccc1; NMeV = CN[C@H](C(=O)O)C(C)C
# Test: Identification of antibody-drug conjugate (ADC) payloads which are substrates of ATP-binding cassette drug efflux transporters: cell line panel data
# Conditions: 99 cancer cell line panel, CellTiter-Glo viability, 48 h; active compounds read low
# Excerpt: Antibody-drug conjugates (ADCs) feature an antibody recognizing a specific protein joined to a potent toxic payload. Numerous antibody-drug conjugates have received FDA approval; however, clinical resistance arises. Resistance mechanisms include decreased expression or mutation of the antibody target, impaired payload release, or increased expression of ATP-binding cassette (ABC) efflux transporters associated with multidrug resistance. We therefore sought to characterize the activity of ADC payloads across a broad set of cancer cell lines. We performed a high-throughput screen with 27 common ADC payloads against a panel of 99 cell lines to assess sensitivity to various payloads. Duocarmycin DM and PNU-159682 were exquisitely toxic across the panel of cancer cell lines of varying origins. These findings highlight the potentially broad applicability of Duocarmycin DM and PNU-159682 as ADC payloads in future ADC development.
# Compounds were sourced from Levena Biopharma (San Diego, CA), Selleck Chem (Houston, TX), ChemieTek (Indianapolis, IN), or Microsource Discovery Systems (Gaylordsville, CT). Cell line sources and culture conditions were as follows: CAL-27 (ATCC: CRL-2095) and Hs 766T (ATCC: HTB-134) were grown in DMEM media +10% FBS. RKO (ATCC: CRL-2577), A-427 (ATCC: […]), BT-20 (ATCC: HTB-19), Detroit562 (ATCC: CCL-138), HARA-B (Cytion: 300465), PA-1 (ATCC: CRL-1572), TCCSUP (ATCC: […]), UM-UC-3 (ATCC: CRL-1749), and WI-38 (ATCC: CCL-75) were grown in EMEM media +10% FBS. AGS (ATCC: CRL-1739) was grown in F12K media +10% FBS. JJN-3 (DSMZ: ACC 541) was grown in IMDM media +20% FBS. 769-P (ATCC: CRL-1933), 786-O (ATCC: CRL-1932), A-375 (ATCC: CRL-1619), A-431 (ATCC: CRL-1555), A-549 (ATCC: CCL-185), A2780 (Cytion: 300491), ACHN (ATCC: CRL-1611), BT-474 (ATCC: HTB-20), BT-549 (ATCC: HTB-122), CCRF-CEM (ATCC: CCL-119), Daudi (ATCC: CCL-213), HaCaT (Cytion: 300493), HCC38 (ATCC: CRL-2314), HCC827 (ATCC: CRL-2868), HCT15 (ATCC: CCL-225), HEL 92.1.7 (ATCC: TIB-180), Hs 352.Sk (ATCC: CRL-7250), Hs578T (ATCC: HTB-126), HT-1080 (ATCC: CCL-121), HuCC-T1 (Riken Bioresource Center: RCB1960), HuP-T3 (DSMZ: ACC 259), HuP-T4 (DSMZ: ACC 223), IM-9 (ATCC: CCL-159), JJ012 (Gift: Karina Galoian (University of Miami)), JM-1 (ATCC: CRL-10423), K-562 (ATCC: CCL-243), Kasumi-3 (ATCC: CRL-2725), KMS-12-BM (DSMZ: ACC 551), LOUCY (ATCC: CRL-2629), LoVo (ATCC: CCL-229), MCF-7 (ATCC: HTB-22), MDA-MB-231 (ATCC: HTB-26), MDA-MB-436 (ATCC: HTB-130), MDA-MB-468 (ATCC: HTB-132), MIA PaCa-2 (ATCC: CRL-1420), MM1.R (ATCC: CRL-2975), MM1.S (ATCC: CRL-2974), NALM-6 (ATCC: CRL-3273), NCI-H1299 (ATCC: CRL-5803), NCI-H1355 (ATCC: CRL-5865), NCI-H1395 (ATCC: CRL-5868), NCI-H1437 (ATCC: CRL-5872), NCI-H2122 (ATCC: CRL-5985), NCI-H2170 (ATCC: CRL-5928), NCI-H226 (ATCC: CRL-5826), NCI-H23 (ATCC: CRL-5800), NCI-H322M (NIH: NCI-60), NCI-H460 (ATCC: HTB-177), NCI-H522 (ATCC: CRL-5810), NCI-H929 (ATCC: CRL-3580), NIH 3T3 (ATCC: CRL-1658), OCI-M2 (DSMZ: ACC 619), OPM-2 (DSMZ: ACCC 50), OVCAR-3 (ATCC: HTB-161), OVCAR-4 (Gift: Phil Lorenzi MD Anderson), OVCAR-8 (Gift: Phil Lorenzi MD Anderson), Panc 10.05 (ATCC: CRL-2547), PANC-1 (ATCC: CRL-1469), Pfeiffer (ATCC: CRL-2632), PL45 (ATCC: CRL-2558), PSN1 (ATCC: CRL-3211), Raji (ATCC: CCL-86), RD (Gift: Mari Yohe NCI), RPMI-8226 (ATCC: CRM-CCL-155), RS4;11 (ATCC: CRL-1873), SK-BR-3 (ATCC: HTB-30), SK-MEL-28 (ATCC: HTB-72), SMS-CTR (Gift: Mari Yohe NCI), SNU-16 (ATCC: CRL-5974), SU-DHL-8 (ATCC: CRL-2961), SU.86.86 (ATCC: CRL-1837), SW1990 (ATCC: CRL-2172), SW403 (ATCC: CCL-230), SW480 (ATCC: CCL-228), SW579 (ATCC: HTB-107), T-47D (ATCC: HTB-133), T24 (ATCC: HTB-4), and U-937 (ATCC: CRL-1593.2) were grown in RPMI +10% FBS. U266B1 (ATCC: TIB-196) were grown in RPMI +15% FBS. ME-1 (ATCC: HB-119), MOLM-13 (DSMZ: ACC 554), AMO1 (DSMZ: ACC 538), MOLP-8 (DSMZ: ACC 569), MV4-11 (ATCC: CRL-9591), PL-21 (DSMZ: ACC 536), and L-363 (DSMZ: ACC 49) were grown in RPMI +20% FBS. […]
row,Compound,viability AUC
1,COc1cc2cc(C(=O)N3C[C@@H](CCl)c4c3cc(O)c3ccccc43)[nH]c2c(OC)c1OC,654 (active)
2,COc1cc2cc(c1Cl)N(C)C(=O)C[C@H](OC(=O)[C@H](C)N(C)C(=O)CCS)[C@]1(C)OC1[C@H](C)C1C[C@@](O)(NC(=O)O1)[C@H](OC)/C=C/C=C(\C)C2 (stereo partly specified),817 (active)
3,CC[C@H](C)[C@H](NC(=O)[C@H]1CCCCN1C)C(=O)N(C)[C@H](C[C@@H](OC(C)=O)c1nc(C(=O)O)cs1)C(C)C,982 (active)
4,COc1cc2cc(c1Cl)N(C)C(=O)C[C@H](OC(=O)C(C)C)[C@]1(C)O[C@H]1[C@H](C)[C@@H]1C[C@@](O)(NC(=O)O1)[C@H](OC)C=CC=C(C)C2,756 (active)
5,CC[C@H](C)[C@@H]1NC(=O)CNC(=O)[C@H]2Cc3c([nH]c4cc(O)ccc34)S(=O)C[C@H](NC(=O)CNC1=O)C(=O)N[C@@H](CC(N)=O)C(=O)N1C[C@H](O)C[C@H]1C(=O)N[C@@H]([C@@H](C)[C@@H](O)CO)C(=O)N2 (stereo partly specified),992 (active)
6,CC[C@H](C)[C@H](NC(=O)[C@H]1CCCCN1C)C(=O)N(C)[C@H](C[C@@H](OC(C)=O)c1nc(C(=O)N[C@@H](Cc2ccccc2)C[C@H](C)C(=O)O)cs1)C(C)C,793 (active)
7,COc1cccc2c1C(=O)c1c(O)c3c(c(O)c1C2=O)C[C@@](O)(C(=O)CO)CC3OC1CC(N2CCOC(OC)C2)C(O)C(C)O1 (stereo partly specified),666 (active)
8,CC[C@H](C)[C@@H]([C@@H](CC(=O)N1CCC[C@H]1[C@H](OC)[C@@H](C)C(=O)N[C@H](C)[C@@H](O)c1ccccc1)OC)N(C)C(=O)[C@@H](NC(=O)[C@H](C(C)C)N(C)C)C(C)C,699 (active)
9,COc1cc2cc(c1Cl)N(C)C(=O)C[C@H](OC(=O)[C@H](C)N(C)C(=O)CCC(C)(C)S)[C@]1(C)OC1[C@H](C)C1C[C@@](O)(NC(=O)O1)[C@H](OC)/C=C/C=C(\C)C2 (stereo partly specified),777 (active)
10,CC[C@H](C)[C@@H]([C@@H](CC(=O)N1CCC[C@H]1[C@H](OC)[C@@H](C)C(=O)N[C@H](C)[C@@H](O)c1ccccc1)OC)N(C)C(=O)[C@@H](NC(=O)[C@@H](NC)C(C)C)C(C)C (H-[NMeV]V[Dil][Dolaproine]-X1),816 (active)
11,CC[C@H](C)[C@@H]([C@@H](CC(=O)N1CCC[C@H]1[C@H](OC)[C@@H](C)C(=O)N[C@@H](Cc1ccccc1)C(=O)O)OC)N(C)C(=O)[C@@H](NC(=O)[C@H](C(C)C)N(C)C)C(C)C (NMe2Val-V[Dil][Dolaproine]F-OH),932 (active)
